Compounds without any hit were thinned out: in the full panel of roughly 79,000, 15% have a hit. Unmarked numbers belong to inactive results. No stated cut-off is given here; in the data, active means growth inhibition above about 70%; inactive means the rest.

The test in a line: NCI Yeast Anticancer Drug Screen. Data for the sgs1 mgt1 strain (AID 161).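 Further: 0% = growth of cultures given vehicle only.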 The conditions noted are these: S. cerevisiae sgs1 mgt1 strain, at 50.0 µM, active compounds read high. The method, boiled down: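 Mutant yeast exposed to compound; growth scored against vehicle-only wells.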
Consider `CCC(C)(C)c1ccc(OCCOc2ccc(C(=O)O)cc2[N+](=O)[O-])cc1`, for which the growth inhibition is -3.9%.

As to `CC(C)CN(CC(C)C)/N=C/c1cc([N+](=O)[O-])ccc1O`, the growth inhibition is -4.9%.

With `COc1ccc(C=Nc2c(N)[nH]c(=S)[nH]c2=O)cc1`, the growth inhibition was -4.15%.

With `O=C(OC1CCC(c2ccccc2)C1)c1cc([N+](=O)[O-])cc([N+](=O)[O-])c1` (stereo not given), the growth inhibition is 29.4%.

Regarding `O=C1c2ccccc2C(=O)N1Cl`, the growth inhibition is -37.1%.

Consider `CCOC(=O)O/C(C)=C\c1ccccc1Cl`, for which the growth inhibition is -7.75%.

In the case of `CCC1(c2ccccc2)CCCC/C1=N/NC(N)=O` (stereo not given), the growth inhibition is -0.8%.

For `Cc1ccc(S(=O)(=O)N/N=C/C(O)C(O)C(O)C(O)CO)cc1` (stereo not given), the growth inhibition was -14.8%.

On to `Cc1ccc(CO)cc1`, for which the growth inhibition was 21.9%.

Regarding `O=C(CN1CCCc2ccccc21)c1ccccc1`, the growth inhibition was 4.55%.

For the molecule `C/C=C/C1OCC(C)([N+](=O)[O-])CO1` (stereo not given), the growth inhibition is 19.4%.

Regarding `N=C(Oc1ccccc1)c1ccccc1`, the growth inhibition was -12.6%.

Regarding `CCOC(=O)CN/N=C(\N)CSS(=O)(=O)O`, the growth inhibition was -2.05%.

In the case of `Cc1ccccc1N=CC(C=O)[N+](=O)[O-]` (stereo not given), the growth inhibition was 0.95%.

Turning to `CCCCCCCCCCCCCCC[N+](C)(C)C`, the growth inhibition is 36.1%.

As for `CC(=O)O[C@@H]1[C@H]2O[C@H]2[C@H]2O[C@@]2(COC(=O)c2ccccc2)[C@H]1OC(C)=O`, the growth inhibition is 24.4%.

Regarding `CSc1nnc2c3ccccc3ccn12`, the growth inhibition is -2.25%.

Regarding `CC(=O)c1cccc(NC(=O)C(=O)C(C(=O)NN)c2ccccc2)c1` (stereo not given), the growth inhibition is -5.2%.

For `CN1CCCn2c(nc3ccccc3c2=O)C1`, the growth inhibition is -5.55%.

Regarding `O=C(O)Cc1ccc2ccccc2c1Br`, the growth inhibition was 1.8%.

As for `CCOC(=O)c1c(-c2ccc([N+](=O)[O-])cc2)c(C#N)n(-c2ccccc2)c1C`, the growth inhibition is 28.4%.

Consider `Cc1[nH]c2c(C)ccc(C)c2c1CC(=O)O`, for which the growth inhibition is -40.8%.

For `CCOC(=O)c1c(O)csc1N`, the growth inhibition is 3.8%.

As for `O=CC1CCCc2ccccc21` (stereo not given), the growth inhibition is -0.7%.

For `CN(C)Cc1cc(O)c(O)c(CN(C)C)c1`, the growth inhibition was -8.45%.

Regarding `NCCNCCCNC(=O)c1cc(-c2ccccc2)nc2ccccc12`, the growth inhibition is -1.7%.

In the case of `O/N=C1\CC2(N3CCOCC3)CCC1(Cc1ccccc1)CC2`, the growth inhibition is 60.2%.

For the molecule `COC(=O)c1ccc(O)c(CN(C)C)c1`, the growth inhibition is 6.6%.

Consider `C[N+]1(C)CCCC(CN2c3ccccc3Sc3ccccc32)C1` (stereo not given), for which the growth inhibition was 7.85%.

For `Cc1nc(/N=C(/N)N(C)C)[nH]c(=O)c1C`, the growth inhibition is -11.6%.

Consider `CC(C)(CC1(C)NC(=O)NC1=O)OCc1ccccc1` (stereo not given), for which the growth inhibition was -14.8%.

On to `CCCCCCn1c(=O)cc2n(c1=O)CCC2`, for which the growth inhibition was 22.1%.

On to `CCOCC(=O)N[C@H]1CCc2cc(OC)c(OC)c(OC)c2-c2ccc(OC)c(=O)cc21`, for which the growth inhibition was 22.4%.

Take `COc1ccc(C=Nc2ccc(O)cc2)cc1`: the growth inhibition was -8.35%.

Take `O=C(Cc1ccccc1CC(=O)Oc1ccccc1)Oc1ccccc1`: the growth inhibition is 10.8%.

For `COC(=O)C(=O)C(C(=O)c1cccc2ccccc12)c1nc2n(c1O)C(=N)N=N2` (stereo not given), the growth inhibition is 11.6%.

With `CC(=O)ON=C(C1CC1)C1CC1`, the growth inhibition was -6.4%.

For `O=[N+]1C=CC(=NN=c2ccn([O-])cc2)C=C1`, the growth inhibition was 8.65%.

Regarding `Nc1c(Cl)cnn2nnnc12`, the growth inhibition is -15.6%.

Consider `C=CCOC(=O)c1cccc(C(=O)OCC=C)c1`, for which the growth inhibition is 40.2%.

The record behind these values is PubChem BioAssay (NCI).
